TDP43 rescue – inhibitors of TDP-43 toxicity in yeast. TDP-43 expressing yeast growth rescue, BacTiter-Glo, 24 h. Potency, µM (doses to about 46.1 µM), for inactives: top-dose growth rescue (activation), actives largely listed as activators. hit rate 1.8% among 410,000. AID 652104; note: % of control where 0% means no effect; nearly all actives have a fitted effect of over 50% in size
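Readout is BacTiter-Glo luminescence of cell growth, so inhibitors register as activators. TDP-43-expressing yeast at OD600=0.02 in galactose medium, after raffinose pregrowth to mid-log, were incubated with compound for 24 hr at 30 deg C.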
FUS yeast rescue – suppressors of FUS proteinopathy in yeast | S. cerevisiae FUS-expressing, growth rescue, OD600, 24 h | Potency, µM (series often up to 76.6 µM), hits mostly activators | hit rate 0.24% among 390,000 | AID 1347120;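 note: plate controls were DMSO vehicle for no effect and reference control for full effect; nearly all actives have a fitted effect of over 55% in size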
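FUS-expressing yeast, raffinose-pregrown, induced in 2% galactose minimal medium at OD 0.005; compounds in a dilution series, 24hr at 30C. Growth restoration read as absorbance at 600 nm. CP55940 positive control, DMSO negative.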
aSyn rescue – alpha-synuclein toxicity inhibition in yeast. Potency, µM (highest dose often 46.1 µM), without a hit: at the highest dose growth rescue (activation), most hits filed as activators. Yeast expressing alpha-synuclein, growth rescue, BacTiter-Glo, 24 h. hit rate 0.14% among 370,000; note: % of control where 0% means no effect; nearly all actives have a fitted effect of over 65% in size
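Readout is rescue of growth in alpha-synuclein-expressing yeast, so inhibitors of toxicity appear as activators. Growth after 24 hr at 30 deg C in galactose medium is quantified by luminescence.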
Abeta yeast res – compounds reversing amyloid beta toxicity in yeast. yeast expressing A-beta42, growth rescue, OD600, 48 h; response scale: 0% DMSO, 100% iron-clioquinol control. Potency, µM (titrated, usually from 46.1 µM), actives largely listed as activators. hit rate 0.063% among 410,000. AID 1347071; note: nearly all actives have a fitted effect of over 55% in size
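Yeast A-beta toxicity model in growth medium with pinned compounds, 48 h at 30 C; growth read as absorbance at 600 nm. Normalized to FeCl3/clioquinol equimolar mix (positive) and DMSO (negative).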
The depositor's hits bear a star; i = inactive; ? = inconclusive; / = no result given; ! = not confirmed by another sample; [ ] = remark or other dose. Hits are enriched below; roughly 2.1% of the tested compounds scored in any of these assays. Calls come from the whole dose curve; as a rule, active = well fitted curve in the direction sought with a large enough effect; inconclusive = small, poorly fitted or top-dose-only effect, or another doubt; inactive = no such curve, though single readings can be large; an effect the other way counts as inactive or inconclusive. Potency is the fitted concentration of half-maximal effect.

SMILES	TDP43 rescue	FUS yeast rescue	aSyn rescue	Abeta yeast res
COc1ccc(S[C@]2(C(=O)N3CCN(c4ncccn4)CC3)CC(=O)N(C(=O)c3ccccc3)[C@@H]2c2ccc(OC)cc2)cc1	/	i	/	/
CC(C)C[C@H]1COc2cccc(N3CCCC3)c2S(=O)(=O)N1C	/	i	/	/
CN(C)S(=O)(=O)Oc1ccsc1C(=O)Nc1cccc(Cl)c1Cl	17.8µM*	i	8.7%	i
Cc1csc(NC(=O)CSc2ccc([N+](=O)[O-])cn2)n1	12.6µM*	i	2.7%	i
CN1C(=O)c2ccccc2N(C)C1c1ccccc1Cl (stereo unspecified)	15.8µM*	i	13.1%	i
Cc1ccc(C)c(NC(=O)c2cnn(-c3cccc(F)c3)c2C2CCN(C(=O)OC(C)(C)C)CC2)c1	35.5µM*	?	/	i
Cc1ccccc1NC1=C(Cl)C(=O)OC1OC(=O)c1ccccc1C (stereo unspecified)	20µM*	i	5.6%	i
CCN(C(=O)c1cc2c(=O)n3cccc(C)c3nc2s1)C1CCCCC1	?	i	3.3%	i
Cc1c(C(=O)OCCOc2ccccc2)[nH]c2c1C(=O)CCC2	22.4µM*	i	-5.7%	?
Cc1cc(=O)n(CC(=O)Nc2ccc(Cl)c(Cl)c2)c(-n2nc(C)cc2C)n1	12.6µM*	?	/	i
Clc1ccc(-c2nnc(C3CCCCC3)o2)cc1	11.2µM*	i	-3.4%	i
Cc1c(C(=O)Nc2ccc(F)cc2F)nnn1-c1ccccc1Br	31.6µM*	i	/	i
O=C(CN(C(=O)OCC1c2ccccc2-c2ccccc21)[C@@H](Cc1ccccc1)C(=O)O)OCc1ccc(C(=O)NCc2ccccc2)cc1	/	25.1µM*	/	/
CCCN1CNc2c(c(=O)[nH]c(=S)n2CCc2c(Cl)cccc2Cl)C1	/	i	-2.5%	/
O=C(Nc1cccc(S(=O)(=O)N2CCCCC2)c1)[C@@H]1CCCN1S(=O)(=O)c1ccccc1C(F)(F)F	-21.5%	25.1µM*	-0.1%	i
O=C(NCc1cccs1)c1cccnc1Cl	4.2%	i	1.0%	i
Cc1nc(N2CCN(c3ccccc3)CC2)nc2c1C(=O)CCC2	12.6µM*	i	22.8%	i
COc1ccc2c3c([nH]c2c1)[C@]1(CCNC=O)Nc2ccccc2C1=NCC3	/	i	/	/
Cc1c(C(=O)Nc2cccc(F)c2)cnn1-c1ccccc1	10µM*	i	5.7%	i
CNc1nc(N)c([N+](=O)[O-])c(Nc2ccccc2OC)n1	2.51µM*	i	12.7%	i
CN(C)c1ccc(/C=C/c2c(F)cnc3ccccc23)cc1	/	/	1.4%	/
COc1ccc(CCNC(=O)C(=O)NCC(c2ccco2)S(=O)(=O)c2ccccc2)cc1OC (stereo unspecified)	-10.5%	i	/	i
COc1ccccc1N1CCN(C(=O)c2cc(-c3ccc(F)cc3)on2)CC1	12.6µM*!	i	-1.4%	i
Cc1nn(-c2ccccc2)c2sc(C(=O)N3CCN(S(=O)(=O)c4ccc(Br)s4)CC3)cc12	/	i	/	/
COc1ccc(NC(=O)NCCCN2CCCC2=O)c(OC)c1	0.001µM*	i	/	i
SMILES	TDP43 rescue	FUS yeast rescue	aSyn rescue	Abeta yeast res
CCc1nn(CC(=O)NCC(C)c2ccccc2)c(=O)c2cc3c(OC)cccc3n12 (stereo unspecified)	-0.5%	i	/	i
O=C(NCCc1c[nH]c2ccccc12)OCc1cn(-c2ccc(F)cc2F)nn1	/	i	/	/
CSc1ncc2c(n1)-c1ccccc1N(Cc1ccc(Cl)cc1)S2(=O)=O	16.3%	i	/	i
O=C(OCC#CCSc1nnc(-c2c[nH]c3ccccc23)o1)c1ccc(F)cc1	/	i	/	/
Cc1cccc(-c2nc(CS(=O)CC(=O)NC3CCCC3)c(C)o2)c1 (stereo unspecified)	?	i	5.62µM*	i
O=C(c1cnn(C(=O)c2ccco2)c1)c1cc(F)ccc1O	28.2µM*	i	-11.1%	i
COc1ccc2cc3cc(C(=O)N4CCCCCC4)oc3nc2c1	18.0%	i	2.7%	i
O=C(Nc1cc(Cl)ccc1-n1cncn1)c1cc(F)c(F)c(F)c1F	22.4µM*	i	0.6%	i
CC(C)C1Nc2ccc(C(=O)O)cc2C2C=CCC21 (stereo unspecified)	17.8µM*	i	-0.7%	i
